# According to PubChem BioAssay (NCI):
# Several values for one entry are separate records, joined by “and”; a condition that tells them apart may be missing. Identical values can stand only once. About 83,000 compounds went through this panel and 20% of them were active in at least one assay; those are over-represented in the sample as a whole.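 Testing used 96-well plates and a 48-hour single-concentration exposure. Example: -40 means 40% of the starting cells died.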 Activity calls are given as the source filed them. Rule for the calls: active = growth percent below 10; inactive = the rest.
# Tested on: MDA-MB-468 breast
# Assay: NCI-60 one-dose screen, 48 h (100 = growth as untreated, 0 = no growth, -100 = all killed)
# Conditions: 10 µM unless noted
row,SMILES,growth
1,O=C(Nc1cccc([N+](=O)[O-])c1)c1ccc(Cl)c(Cl)c1,64.2% (inactive)
2,Cn1c(SSc2ccc(-c3cccnc3)n2C)ccc1-c1cccnc1,72.3% (inactive) and 93.8% (inactive)
3,CC[n+]1c(C)ccc2cc(C)ccc21,58.1% (inactive)
4,COc1cc(OC)c(/C=C/S(=O)(=O)Cc2ccc(OC)c(NCC(=O)NO)c2)c(OC)c1,39.5% (inactive)
5,N#Cc1ccc(N2Cc3ccccc3OC3=C2C(=O)c2c(O)ccc(O)c2C3=O)cc1,-18.8% (active)
6,Cc1noc(C)c1-c1ccc2nc(NC(=O)[C@H]3CCN(C#N)C3)cn2c1,57.3% (inactive)
7,N#C/C(=N\Nc1ccc(Cl)cc1)C(=O)Nc1cc(-c2ccccc2)nn1-c1ccccc1,7.6% (active)
8,Fc1ccc(/C=C/c2cc(/C=C/c3ccc(F)cc3)n(-c3cc(F)cc(F)c3)n2)cc1,108% (inactive)
9,Cc1nn(-c2ccccc2)c2nc3c(nc12)C1=NCCN1C(c1ccc(Cl)cc1)N3 (stereo unspecified),48.2% (inactive)
10,O=S(=O)(Nc1ccsc1-c1nc(-c2ccccc2)no1)c1cc(Cl)cc(Cl)c1,88.6% (inactive)
11,COc1cc(/C=C/c2cc(/C=C/c3ccc(O)c(OC)c3)n(C(=O)Nc3ccc(Cl)cc3)n2)ccc1O,-26.4% (active)
12,O=C(O)c1ccc(OCc2ccccc2)cc1,104% (inactive)
13,c1ccc(-c2nc(N3CCOCC3)c3c4c(sc3n2)CCCCCC4)nc1,57.4% (inactive)
14,COc1ccc(OC)c(-c2nc(SCC(=O)c3ccc(C#N)cc3)[nH]c(=O)c2C#N)c1,94.3% (inactive)
15,O=C(CCCCCn1c2ccccc2c2c3c(c4c5ccccc5[nH]c4c21)C(=O)N(O)C3=O)N1CCOCC1,3.68% (active)
16,CCOc1ccc(-n2nc(C(=O)Nc3ccccc3)nc2-c2cc(OC)c(OC)c(OC)c2)cc1,42.5% (inactive)
17,O=C1/C=C/[C@@H](O)[C@@H]2C[C@@H](O)C[C@H]2/C=C/CCC[C@@H](C(F)(F)F)O1,-40.7% (active)
18,CN1C(=O)N(C)C2C1NN=c1s/c(=C\c3cccnc3)c(=O)n12 (stereo unspecified),58.1% (inactive)
19,C#CCN=C[C@]12CC[C@@H](C(=C)C)[C@@H]1[C@H]1CC[C@@H]3[C@@]4(C)CCC(=O)C(C)(C)[C@@H]4CC[C@@]3(C)[C@]1(C)CC2,40.3% (inactive)
20,Clc1cc2c(nn1)Nc1ccccc1S2,96.9% (inactive)
21,CCC#CC[C@H]1C/C=C2/C(=O)C=C[C@@H]2C/C=C\CCCC(=O)O1,-3.46% (active)
22,Nc1nc(SC/C=C/CCl)c2[nH]cnc2n1,103% (inactive) and 127% (inactive)
23,CC1(C)NCCC[C@]2(C)[C@H]3C/C(=N\O)C4[C@@H]5C[C@@](C)(CO)CC[C@]5(C)CC[C@@]4(C)[C@]3(C)CC[C@@H]12 (stereo partly specified),89.4% (inactive)
24,COC(=O)CCCCC1=CCC2C(=O)C=C(O)C2C1 (stereo unspecified),100% (inactive)
25,CCN(CC)CCNC(=O)c1c(C)[nH]c(/C=C2\C(=O)Nc3cc(NC(=O)NC(=O)c4ccc(OC)cc4F)ccc32)c1C,75.2% (inactive)
26,C[C@]12CC[C@H]3[C@@H](CCC4=CC(=O)CC[C@@]43C)[C@@H]1CC[C@@H]2c1csc(N)n1,28.4% (inactive)
